Reference: PubChem BioAssay (Tox21)
A number with no mark means an inactive call. Results filed as inconclusive are left out. A call without a number means that no potency is given here. Calls of active or inactive are those of the source. Unless noted, calls come from the whole dose curve.

Experiments:
[1] = Nuclear factor erythroid 2-related factor 2/antioxidant responsive element (Nrf2/ARE) small molecule agonists: qHTS cell viability counter screen in human keratinocytes (AID 1919968; active = well fitted curve in the direction sought with a large enough effect in the repeat runs; an effect the other way counts as inactive or inconclusive; note: nearly all actives have a fitted effect of over 55% in size)
In short: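 KeratinoSens cells (HaCaT keratinocytes stably carrying an ARE-luciferase reporter) were seeded at 1,500 cells/well and rested 5 h at 37 C/5% CO2. They were then exposed to compounds in DMSO for 23 h. Viability was read by CellTiter-Fluor fluorescence after 1 h.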

[2] = Nuclear factor erythroid 2-related factor 2/antioxidant responsive element (Nrf2/ARE) small molecule agonists: luciferase reporter gene qHTS assay in human keratinocytes (AID 1919969); note: nearly all actives have a fitted effect of over 35% in size; note: potency is the fitted concentration of half-maximal effect
[3] = G protein-coupled receptor (GPCR) small molecule agonists, calcium flux assay: HEK293 wild type cell line counter screen (AID 1920065)
In short: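 Cells were plated and cultured 18 h at 37 C/5% CO2, then loaded with calcium dye for 1 h at 37 C. Compounds in DMSO were pin-transferred in agonist mode, and fluorescence (Ex/Em 480/540) was read kinetically for 3 min at 1 s intervals.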

[4] = p53 small molecule agonists, cell-based qHTS assay with rat liver microsomes (AID 1963578)
In short: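 Compound in DMSO added to p53RE-bla cells 5 h post-plating; rat microsomes/NADPH 0.5 mg/mL final; 16 h, 37 C; LiveBLAzer 2 h RT.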

[5] = p53 small molecule agonists, cell-based qHTS assay with human liver microsomes: qHTS cell viability counter screen (AID 1963579); note: nearly all actives have a fitted effect of over 45% in size
In short: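 HLM-supplemented (0.5 mg/mL final) and NADPH-supplemented (0.5 mg/mL final) p53RE-bla cultures, 4,000 cells per well, were dosed with compounds in DMSO for 16 h at 37 C; luminescent ATP detection (CellTiter-Glo, 30 min, room temperature) quantified surviving cells.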

[6] = p53 small molecule agonists, cell-based qHTS assay with rat liver microsomes: qHTS cell viability counter screen (AID 1963580); note: nearly all actives have a fitted effect of over 45% in size
In short: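 HCT-116 p53RE-bla, 4,000 cells/well, 5 h pre-incubation; cpd + rat liver microsomes 0.5 mg/mL + NADPH 0.5 mg/mL (final); 16 h, 37 C; CellTiter-Glo, 30 min RT; luminescence.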

[7] = p53 small molecule agonists, cell-based qHTS assay: qHTS cell viability counter screen (AID 1963581); note: nearly all actives have a fitted effect of over 45% in size
In short: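 p53RE-bla HCT-116 cells were exposed to compounds for 16 h at 37 C; after the beta-lactamase FRET read in the same wells, CellTiter-Glo was added and luminescence (intracellular ATP) read after 30 min at room temperature.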

[8] = p53 small molecule agonists, cell-based qHTS assay (AID 1963582; active = well fitted activation curve with a large enough effect in the signal ratio in the repeat runs, not every such curve was filed as active; the % refers to the signal ratio; note: potency is the fitted concentration of half-maximal effect)
In short: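 p53RE-bla beta-lactamase reporter cells rested 5 h at 37 C/5% CO2, then received compounds in DMSO by pin transfer and were incubated 16 h at 37 C. LiveBLAzer B/G FRET substrate was loaded for 2 h at room temperature before fluorescence reading.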

[9] = target: 5-hydroxytryptamine receptor 2A (Homo sapiens) (UniProt P28223); test: 5-hydroxytryptamine receptor 2A (HTR2A) small molecule antagonists, cell-based qHTS assay (AID 1963586); note: nearly all actives have a fitted effect of over 45% in size
In short: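 Antagonist-mode intracellular calcium assay: DOI (4 nM) added after 5 min compound pre-incubation at room temperature to dye-loaded HTR2A-CHO cells. Fluorescence followed for 3 min, sampled every second.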

[10] = target: 5-hydroxytryptamine receptor 2A (Homo sapiens) (UniProt P28223); test: 5-hydroxytryptamine receptor 2A (HTR2A) small molecule agonists, cell-based qHTS assay (AID 1963587); note: nearly all actives have a fitted effect of over 30% in size
In short: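 Kinetic calcium-flux fluorescence (2 min, 1 sec intervals) after compound addition in agonist mode. HTR2A-CHO cells were cultured 18 h, then dye-loaded 1 h at 37 C.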

[11] = target: Muscarinic acetylcholine receptor M1 (Homo sapiens) (UniProt P11229); test: Cholinergic receptor muscarinic 1 (CHRM1) small molecule antagonists, cell-based qHTS assay (AID 1963588); note: nearly all actives have a fitted effect of over 40% in size
In short: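 CHRM1-CHO calcium-flux assay, antagonist mode. Cells were seeded 18 h, dye-loaded 1 h at 37 C and given compound for 5 min at RT, then acetylcholine was added at 50nM. FDSS fluorescence was read 3 min; 15 concentrations, three runs.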

[12] = target: Muscarinic acetylcholine receptor M1 (Homo sapiens) (UniProt P11229); test: Cholinergic receptor muscarinic 1 (CHRM1) small molecule agonists, cell-based qHTS assay (AID 1963589); note: nearly all actives have a fitted effect of over 35% in size
In short: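 CHO cells stably expressing human CHRM1, seeded 18 h at 37 C/5% CO2, dye-loaded 1 h at 37 C, then given compound in agonist mode; intracellular calcium fluorescence read kinetically at 1 s intervals. Fifteen concentrations, three independent runs.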

[13] = cAMP Responsive Elements (CRE) small molecule agonists, cell-based qHTS assay (AID 1963590)
In short: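 CRE-bla HEK 293T cells in DMEM with 10% dialyzed FBS, NEAA, pyruvate and 25 mM HEPES were plated 18 h at 37 C/5% CO2, then exposed to compounds in DMSO for 3 h before LiveBLAzer B/G FRET substrate addition.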

[14] = target: Beta-2 adrenergic receptor (Homo sapiens) (UniProt P07550); test: Adrenergic beta2 receptor (ADRB2) small molecule antagonists, cell-based qHTS assay (AID 1963592); note: series mostly up to about 92 µM; nearly all actives have a fitted effect of over 50% in size
In short: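 Cells (CHO, stable ADRB2 overexpression) incubated 18-20hr at 37C; compounds added from DMSO; agonist mix (1nM isoproterenol, 100uM IBMX, 25uM Ro-20-1724) added; 0.5hr RT; d2-cAMP and anti-cAMP-cryptate added; 1hr RT; 665/615 nm read.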

[15] = target: D(2) dopamine receptor (Homo sapiens) (UniProt P14416); test: Dopamine D2 receptor (DRD2) small molecule agonists, cell-based qHTS assay (AID 1963594); note: nearly all actives have a fitted effect of over 35% in size
In short: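 cAMP accumulation in DRD2-HEK293 cells measured by HTRF after 1 h detection; compounds added 10 min before NKH477 (200nM […]) forskolin-analogue stimulation, 30 min at room temperature, with Ro20-1724 present at 0.1 mM final.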

[16] = target: D(2) dopamine receptor (Homo sapiens) (UniProt P14416); test: Dopamine D2 receptor (DRD2) small molecule antagonists, cell-based qHTS assay (AID 1963595; active = well fitted inhibition curve with a large enough effect in the signal ratio in the repeat runs, with a control signal flat; the % refers to the signal ratio)
In short: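 Antagonist mode in DRD2-HEK293 cells: after compound addition with 0.1 mM Ro20-1724, cells received quinpirole (12 nM) and NKH477 (200 nM) for 30 min at room temperature; HTRF cAMP read after 1 h detection.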

[17] = p53 small molecule agonists, cell-based qHTS assay with human liver microsomes (AID 1963577);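 note: p53 response element beta-lactamase reporter cells with liver microsomes plus NADPH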
In short: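 Reporter activation was measured by LiveBLAzer fluorescence intensity in p53RE-bla cells, which had been exposed to compounds for 16 h at 37 C alongside 0.5 mg/mL human liver microsomes and 0.5 mg/mL NADPH (final concentrations).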

[18] = cAMP Responsive Elements (CRE) small molecule antagonists, cell-based qHTS assay (AID 1963591; active = well fitted inhibition curve with a large enough effect in the signal ratio in the repeat runs, not every such curve was filed as active; the % refers to the signal ratio)
In short: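 CRE-bla HEK293T cells were plated 18 h at 37 °C/5% CO2, pinned with compound in DMSO, then stimulated with NKH477 at 0.25 uM final for 3 h. LiveBLAzer B/G FRET substrate was added and plates incubated 2 h at room temperature.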

[19] = target: Beta-2 adrenergic receptor (Homo sapiens) (UniProt P07550); test: Adrenergic beta2 receptor (ADRB2) small molecule agonists, cell-based qHTS assay (AID 1963593);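 note: CHO cells stably overexpressing human ADRB2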
In short: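 CHO cells stably over-expressing ADRB2 were plated overnight at 37C, then dosed with compounds plus a stimulation mix containing 100uM IBMX and 25uM Ro-20-1724 for 0.5hr at room temperature. cAMP was measured by HTRF competition, 1hr.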

[20] = target: KiSS-1 receptor (Homo sapiens) (UniProt Q969F8); test: Human kisspeptin (KISS1R) small molecule agonists, calcium flux assay in KISS1R-HEK293 cells (AID 1920064; active = well fitted curve in the direction sought with a large enough effect in the repeat runs; an effect the other way counts as inactive or inconclusive)
In short: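 HEK293 cells stably expressing human KISS1R were plated 18 h at 37 °C, loaded with calcium dye for 1 h at 37 °C, then given compound by pin tool. Fluorescence (Ex/Em 480/540) was read kinetically for 3 min.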

Beta-2 adrenergic receptor (Homo sapiens), sequence (P07550 whole entry, looked up): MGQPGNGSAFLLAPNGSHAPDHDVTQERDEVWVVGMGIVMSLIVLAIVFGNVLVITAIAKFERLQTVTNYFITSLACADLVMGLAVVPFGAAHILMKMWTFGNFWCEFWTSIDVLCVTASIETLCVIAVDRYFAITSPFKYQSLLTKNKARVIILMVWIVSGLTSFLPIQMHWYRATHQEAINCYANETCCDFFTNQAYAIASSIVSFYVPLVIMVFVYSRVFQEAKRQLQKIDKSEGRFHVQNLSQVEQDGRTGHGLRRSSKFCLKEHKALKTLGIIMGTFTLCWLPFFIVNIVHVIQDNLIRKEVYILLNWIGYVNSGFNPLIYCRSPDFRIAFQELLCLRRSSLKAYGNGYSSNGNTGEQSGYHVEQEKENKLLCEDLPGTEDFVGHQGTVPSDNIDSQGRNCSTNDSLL
KiSS-1 receptor (Homo sapiens), sequence (Q969F8 whole entry, looked up): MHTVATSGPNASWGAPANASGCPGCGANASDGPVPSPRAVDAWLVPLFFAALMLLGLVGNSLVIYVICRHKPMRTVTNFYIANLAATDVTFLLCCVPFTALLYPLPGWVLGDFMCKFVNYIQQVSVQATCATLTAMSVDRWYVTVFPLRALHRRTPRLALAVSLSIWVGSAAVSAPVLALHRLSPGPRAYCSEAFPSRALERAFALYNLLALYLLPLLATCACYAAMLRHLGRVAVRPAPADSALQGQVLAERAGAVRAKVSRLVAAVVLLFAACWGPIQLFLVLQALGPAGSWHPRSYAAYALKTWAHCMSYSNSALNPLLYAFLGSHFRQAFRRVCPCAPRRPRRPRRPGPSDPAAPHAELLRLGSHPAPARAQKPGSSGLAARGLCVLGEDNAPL
D(2) dopamine receptor (Homo sapiens), sequence (P14416 whole entry, looked up): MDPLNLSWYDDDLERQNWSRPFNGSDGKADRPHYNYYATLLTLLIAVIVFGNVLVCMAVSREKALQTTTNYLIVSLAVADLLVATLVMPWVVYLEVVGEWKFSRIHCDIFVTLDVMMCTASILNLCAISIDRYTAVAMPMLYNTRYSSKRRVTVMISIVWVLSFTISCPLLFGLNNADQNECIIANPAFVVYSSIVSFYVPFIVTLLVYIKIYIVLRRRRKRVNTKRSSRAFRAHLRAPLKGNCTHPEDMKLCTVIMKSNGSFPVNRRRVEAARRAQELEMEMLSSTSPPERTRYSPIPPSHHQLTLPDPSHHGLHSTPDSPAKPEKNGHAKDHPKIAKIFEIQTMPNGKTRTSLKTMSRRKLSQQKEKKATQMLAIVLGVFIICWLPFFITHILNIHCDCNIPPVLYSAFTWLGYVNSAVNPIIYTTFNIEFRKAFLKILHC
Muscarinic acetylcholine receptor M1 (Homo sapiens), sequence (P11229 whole entry, looked up): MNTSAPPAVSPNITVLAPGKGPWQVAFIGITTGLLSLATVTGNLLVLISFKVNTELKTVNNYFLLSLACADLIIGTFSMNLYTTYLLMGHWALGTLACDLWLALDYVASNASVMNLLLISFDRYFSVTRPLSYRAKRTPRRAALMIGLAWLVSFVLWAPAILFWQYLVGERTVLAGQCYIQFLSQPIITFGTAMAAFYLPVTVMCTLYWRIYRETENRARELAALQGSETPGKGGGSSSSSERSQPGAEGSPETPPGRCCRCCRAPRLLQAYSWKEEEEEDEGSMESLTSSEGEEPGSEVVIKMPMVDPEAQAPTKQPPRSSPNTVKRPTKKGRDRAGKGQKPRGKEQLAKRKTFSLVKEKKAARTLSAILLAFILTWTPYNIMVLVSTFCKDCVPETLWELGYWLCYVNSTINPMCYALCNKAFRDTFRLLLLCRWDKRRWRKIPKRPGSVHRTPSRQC
5-hydroxytryptamine receptor 2A (Homo sapiens), sequence (P28223 whole entry, looked up): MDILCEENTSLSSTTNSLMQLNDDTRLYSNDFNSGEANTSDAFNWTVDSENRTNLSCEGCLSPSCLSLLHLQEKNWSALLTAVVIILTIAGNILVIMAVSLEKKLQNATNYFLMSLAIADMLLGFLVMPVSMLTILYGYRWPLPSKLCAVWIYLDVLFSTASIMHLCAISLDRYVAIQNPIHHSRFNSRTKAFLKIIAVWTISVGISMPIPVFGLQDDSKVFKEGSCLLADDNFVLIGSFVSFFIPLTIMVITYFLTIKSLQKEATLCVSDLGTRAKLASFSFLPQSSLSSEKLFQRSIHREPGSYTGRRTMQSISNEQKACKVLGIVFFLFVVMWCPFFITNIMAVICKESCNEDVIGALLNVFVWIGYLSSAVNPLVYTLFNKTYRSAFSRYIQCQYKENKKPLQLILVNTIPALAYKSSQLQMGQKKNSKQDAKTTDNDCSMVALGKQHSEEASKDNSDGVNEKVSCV

SMILES	Potency [1]	Potency [2]	outcome [3]	Potency [4]	Potency [5]	Potency [6]	Potency [7]	Potency [8]	Potency [9]	Potency [10]	Potency [11]	Potency [12]	Potency [13]	Potency [14]	Potency [15]	Potency [16]	Potency [17]	Potency [18]	Potency [19]	outcome [20]
COc1ccc(/C(C)=C/C(=O)O)c(OC)c1	inactive	inactive	inactive	inactive	inactive	inactive	inactive	inactive	inactive	inactive	inactive	inactive	inactive	inactive	inactive	inactive				
CCC(CO)(CO)COCC(CC)(CO)CO	inactive	inactive		inactive	inactive	inactive	inactive	inactive	inactive	inactive	inactive	inactive	inactive	inactive	inactive	inactive	inactive	inactive		
Nc1c(CC(=O)O)cccc1C(=O)c1ccc(Br)cc1	inactive	inactive	inactive	inactive	inactive	inactive								inactive	inactive	inactive				
CC(C)(O)c1ccccc1CC[C@@H](SCC1(CC(=O)O)CC1)c1cccc(/C=C/c2ccc3ccc(Cl)cc3n2)c1	inactive	inactive	inactive		inactive	inactive	inactive	inactive							inactive		inactive	inactive		
COc1ccc2c(c1)C(=O)N(CCc1ccc(S(=O)(=O)NC(=O)NC3CCCCC3)cc1)C(=O)C2(C)C	inactive	inactive	inactive	inactive		inactive				inactive	inactive	inactive			inactive	inactive	inactive			
Nc1cccc(S(=O)(=O)O)c1	inactive	inactive	inactive	inactive	inactive		inactive	inactive		inactive	inactive	inactive	inactive	inactive	inactive	inactive		inactive		
CCNC(=O)C1CC(C)CCC1C(C)C (centres undefined)	inactive	inactive		inactive	inactive	inactive	inactive	inactive	inactive	inactive		inactive	inactive	inactive	inactive	inactive	inactive			
O=C(O)C(=O)Cc1c[nH]c2ccccc12	inactive	54.5 µM (active)		inactive	inactive	inactive	inactive	inactive	inactive		inactive	inactive	inactive	inactive	inactive	inactive	inactive		inactive	
C[C@H]1O[C@@H](n2cc(F)c(=O)[nH]c2=O)[C@H](O)[C@@H]1O	inactive	inactive		inactive	inactive	inactive	inactive	15.8 µM (active)					inactive	inactive	inactive	inactive	inactive	inactive	inactive	
O=C(CCCN1CCN(c2ccccn2)CC1)c1ccc(F)cc1	inactive	inactive			inactive	inactive	inactive	inactive		inactive	inactive	inactive	inactive	inactive			inactive	inactive		
C/C=C(\C)C=O	inactive	inactive	inactive	inactive	inactive	inactive	inactive	inactive	inactive	inactive	inactive	inactive	inactive	inactive	inactive	inactive	inactive	inactive		inactive
COc1ccc([C@@H]2Sc3ccccc3NC(=O)[C@@H]2O)cc1	inactive	inactive	inactive		inactive			inactive	inactive	inactive	inactive	inactive	inactive	inactive		inactive	inactive			
CC1=C(C)C(=O)C(C(CCCCCC(=O)O)c2ccccc2)=C(C)C1=O (centres undefined)	inactive	inactive		inactive	inactive	inactive	inactive	inactive	inactive		inactive	inactive	inactive	inactive	inactive	inactive	inactive			
CC(=O)OC(C)(C)C	inactive	inactive	inactive	inactive	inactive	inactive	inactive	inactive	inactive			inactive	inactive	inactive	inactive	inactive	inactive	inactive		inactive
COC(=O)c1ccc(NC(C)=O)cc1OC	inactive	inactive	inactive	inactive	inactive	inactive	inactive	inactive		inactive		inactive		inactive	inactive	inactive	inactive	inactive	inactive	inactive
CC(=O)O[C@H]1CC[C@@]2(C)C(=CC[C@@H]3[C@@H]2CC[C@]2(C)C(C(C)=O)=CC[C@@H]32)C1	inactive	inactive	inactive	inactive	inactive	inactive	inactive	inactive		inactive	inactive	inactive	inactive			inactive	inactive	inactive	inactive	inactive
